Assay [1] concerns the target CCAAT/enhancer-binding protein beta (Homo sapiens) (UniProt P17676). As to the kind of experiment: ATG_C_EBP_CIS: Attagene CIS-FACTORIAL HepG2 Assay for human CCAAT/Enhancer Binding Protein (C/EBP) beta (AID 2282927). The settings on record: HepG2 Attagene cis-factorial transcription factor reporter; actives raise or lower the signal. In a few lines:
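Transiently transfected HepG2 (MRTU library, endogenous TF-driven promoters); 24 h dosing; total RNA → oligo(dT) RT → PCR → 6-FAM primer extension → HpaI digest → CE; fit bidirectionally vs DMSO.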

The nature of assay [2]: ATG_CMV_CIS: Attagene CIS-FACTORIAL HepG2 Assay for human CMV (Internal Marker) (AID 2282928).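 Further: endpoint acts as a background internal control marker rather than a target.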 The settings on record: HepG2 CMV promoter reporter, transcription factor profiling; actives raise or lower the signal. In a few lines: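 Fluorescence intensity of RT-PCR-derived reporter fragments, resolved by capillary electrophoresis, gives the signal. HepG2 liver cells bearing transfected cis-element reporters were treated 24 h; activity in either direction was fit relative to DMSO-treated controls.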

A short description of assay [3]: ATG_DR4_LXR_CIS: Attagene CIS-FACTORIAL HepG2 Assay for human Liver X Receptor (LXR), DR4 submotif (AID 2282929). The settings on record: HepG2 Attagene DR4 cis-reporter, mRNA transcription; actives raise or lower the signal. In a few lines: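 HepG2, transient MRTU transfection, cis-element (DR4) promoter; 24 h compound exposure; total RNA → oligo(dT) RT → PCR → 6-FAM primer extension → HpaI cut → CE. Gain/loss vs DMSO, bidirectional fit.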

Assay [4] is described as follows: ATG_AP_1_CIS: Attagene CIS-FACTORIAL HepG2 Assay for human Activator Protein 1 (AP-1) (AID 2282931). As to conditions: HepG2 Attagene cis-factorial AP-1 reporter mRNA; actives raise or lower the signal. In a few lines: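 Transient MRTU transfection of HepG2 → 24 h chemical treatment → RNA isolation, RT-PCR, 6-FAM labelling, HpaI digest → capillary electrophoresis. Fit: bidirectional, DMSO negative control.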

Assay [5] can be described thus: ATG_BRE_CIS: Attagene CIS-FACTORIAL HepG2 Assay for human Bone Morphogenetic Protein (BMP) Response Element (BRE) (AID 2282933). As to conditions: HepG2 BMP response element reporter, Attagene transcription factor profiling; actives raise or lower the signal. In a few lines: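 Endogenous transcription factor activity read in transiently transfected HepG2 cells after 24 h chemical exposure. Bidirectional curve fitting against DMSO; readout is reporter transcript level by RT-PCR with capillary electrophoresis of labelled products.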

Assay [6] deals with Transcription factor E2F1 (Homo sapiens) (UniProt Q01094). As to the kind of experiment: ATG_E2F_CIS: Attagene CIS-FACTORIAL HepG2 Assay for human E2F Transcription Factor 1 (AID 2282935). The settings on record: HepG2 Attagene cis-reporter, E2F reporter RNA transcripts; actives raise or lower the signal. In a few lines:
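Transient MRTU transfection of HepG2; 24 h compound exposure; RNA → oligo(dT) RT → PCR → FAM label → HpaI cut → CE fluorescence. Gain/loss of signal fit against DMSO.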

Assay [7] in a line: ATG_E_Box_CIS: Attagene CIS-FACTORIAL HepG2 Assay for human Enhancer Box (E-box) (AID 2282936). The settings on record: HepG2 E-box cis-reporter transcription, actives raise or lower the signal. A digest of the protocol: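 Transiently transfected HepG2, endogenous TF-driven reporters, 24 h dosing. Readout: RT-PCR plus capillary electrophoresis of fluorescent reporter fragments. Gain or loss of signal fitted bidirectionally against DMSO baseline.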

Assay [8] in a line: ATG_M_61_CIS: Attagene CIS-FACTORIAL HepG2 Assay for M61 Transcription Factor (Internal Marker) (AID 2282937). As to conditions: HepG2 Attagene CIS-FACTORIAL M61 internal marker reporter; actives raise or lower the signal. A digest of the protocol: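 Human liver HepG2, transient MRTU transfection (cis promoter elements), 24 h compound. Total RNA → oligo(dT) RT → PCR → FAM label → HpaI → CE. Internal background marker; bidirectional fitting, DMSO = baseline.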

Assay [9] is described as follows: ATG_EGR_CIS: Attagene CIS-FACTORIAL HepG2 Assay for human Early Growth Response 1 (EGR1) (AID 2282938). The settings on record: HepG2 Attagene CIS-FACTORIAL EGR reporter mRNA; actives raise or lower the signal. In a few lines: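 Transient transfection of human HepG2 with multiple cis-regulated reporter units, chemical exposure 24 h, total RNA isolated. Reverse transcription, PCR, fluorescent labelling and capillary electrophoresis quantify reporter transcripts; activity fitted bidirectionally against DMSO.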

Assay [10] is described as follows: ATG_M_19_CIS: Attagene CIS-FACTORIAL HepG2 Assay for M19 Transcription Factor (Internal Marker) (AID 2282939). The settings on record: HepG2 Attagene CIS-FACTORIAL M19 internal marker reporter; actives raise or lower the signal. A digest of the protocol:
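Internal marker readout, fitted in both directions against DMSO, from HepG2 cells carrying transfected cis-element reporter constructs; RT-PCR and capillary electrophoresis of reporter mRNA after 24 h exposure.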

A short description of assay [11]: ATG_ERE_CIS: Attagene CIS-FACTORIAL HepG2 Assay for Estrogen Response Element (ERE) (AID 2282940). As to conditions: HepG2 ERE cis-reporter, Attagene RNA transcript; actives raise or lower the signal. In a few lines:
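After 24 h compound treatment, RNA from transfected HepG2 cells was reverse-transcribed, reporter cDNA PCR-amplified, FAM-labelled, HpaI-cut and resolved by capillary electrophoresis. ERE-driven cis reporter transcripts reflect endogenous factors; gain or loss scored against DMSO.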

Assay [12] in a line: ATG_Ets_CIS: Attagene CIS-FACTORIAL HepG2 Assay for human Erythroblast Transformation Specific (ETS) (AID 2282941). As to conditions: HepG2 ETS cis-reporter transcription, actives raise or lower the signal. A digest of the protocol:
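Multiplexed reporter transcript profiling: HepG2, 24 h treatment, total RNA to cDNA, PCR, 6-FAM labelling, HpaI cut, capillary electrophoresis. Gain- or loss-of-signal fitted against DMSO.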

In assay [13] the target is Hepatocyte nuclear factor 3-beta (Homo sapiens) (UniProt Q9Y261). As to the kind of experiment: ATG_FoxA2_CIS: Attagene CIS-FACTORIAL HepG2 Assay for human Forkhead box A2 (FOXA2) (AID 2282942). The settings on record: HepG2 cis-reporter transcription factor activity, 24 h; actives raise or lower the signal. A digest of the protocol:
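Transient MRTU transfection of HepG2 liver cells; 24 h treatment; total RNA → oligo(dT) RT → PCR → FAM primer extension → HpaI cut → CE. Bidirectional fit vs DMSO.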

A short description of assay [14]: ATG_FoxO_CIS: Attagene CIS-FACTORIAL HepG2 Assay for human Forkhead box O (FoxO) (AID 2282943). The settings on record: HepG2 Attagene cis-reporter, FoxO element, mRNA; actives raise or lower the signal. In a few lines: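 Read-out: fluorescence of 6-FAM-labelled reporter cDNA fragments resolved by capillary electrophoresis. Transiently transfected HepG2 cells were dosed for 24 h; activity fitted in both directions relative to DMSO controls.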

Assay [15] can be described thus: ATG_GATA_CIS: Attagene CIS-FACTORIAL HepG2 Assay for human GATA Binding Protein (AID 2282944). As to conditions: HepG2 GATA cis-element reporter, Attagene multiplex mRNA; actives raise or lower the signal. A digest of the protocol:
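Reporter transcripts from a GATA cis-regulated unit, among multiplexed reporters in transfected HepG2 cells, were measured by RT-PCR with capillary electrophoresis after 24 h dosing. Induction or loss scored relative to DMSO.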

Assay [16] is described as follows: ATG_GLI_CIS: Attagene CIS-FACTORIAL HepG2 Assay for human Zinc Finger Protein GLI1 (AID 2282945). The settings on record: HepG2, Attagene cis-factorial reporter mRNA, GLI element; actives raise or lower the signal. In a few lines:
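Transiently transfected HepG2 cells report endogenous transcription factor activity via cis-element-driven reporter units. After 24 h compound exposure, reporter mRNA was measured by RT-PCR with capillary electrophoresis; bidirectional fitting against DMSO baseline.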

A short description of assay [17]: ATG_AP_2_CIS: Attagene CIS-FACTORIAL HepG2 Assay for human Activator Protein 2 (AP-2) (AID 2282932). As to conditions: HepG2 AP-2 cis-reporter, Attagene transcription factor profiling; actives raise or lower the signal. In a few lines: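 Read-out: fluorescent reporter mRNA via RT-PCR and capillary electrophoresis, 24 h post-dose in transiently transfected HepG2. Endogenous factors drive cis-promoter reporters; gain or loss of signal fitted bidirectionally against DMSO.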

In assay [18] the target is Retinoic acid receptor alpha (Homo sapiens) (UniProt P10276). As to the kind of experiment: ATG_DR5_RAR_CIS: Attagene CIS-FACTORIAL HepG2 Assay for human Retinoic Acid Receptor Alpha (RARE), DR5 submotif (AID 2282934). The settings on record: HepG2 Attagene cis-factorial RARE DR5 reporter, mRNA; actives raise or lower the signal. A digest of the protocol: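 Read-out: DR5-driven reporter transcript measured by RT-PCR, 6-FAM primer extension, HpaI digest and capillary electrophoresis. Human HepG2 liver cells carry transiently transfected cis-element reporter constructs; dosing lasts 24 h. Gain or loss of signal fitted against DMSO baseline.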
Retinoic acid receptor alpha (Homo sapiens), sequence (P10276 whole entry, looked up): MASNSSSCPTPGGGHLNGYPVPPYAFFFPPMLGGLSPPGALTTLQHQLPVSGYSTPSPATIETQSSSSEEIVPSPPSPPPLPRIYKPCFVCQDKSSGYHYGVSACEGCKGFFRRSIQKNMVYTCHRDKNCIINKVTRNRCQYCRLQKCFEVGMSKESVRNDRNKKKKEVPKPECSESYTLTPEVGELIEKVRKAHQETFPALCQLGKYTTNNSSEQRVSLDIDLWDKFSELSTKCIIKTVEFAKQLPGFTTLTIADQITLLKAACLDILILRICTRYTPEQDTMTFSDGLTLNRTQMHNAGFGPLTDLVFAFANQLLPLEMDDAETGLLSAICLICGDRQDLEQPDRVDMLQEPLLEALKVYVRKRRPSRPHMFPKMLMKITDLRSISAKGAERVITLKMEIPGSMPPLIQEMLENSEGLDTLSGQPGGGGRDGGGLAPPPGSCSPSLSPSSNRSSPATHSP

“And” between values parts separate entries of the source, which are not always exact repeats. Identical values can stand only once. More than one record can exist for a structure, and the calls need not agree. The source made the active and inactive calls. How the source made its calls: active means hit-call score of the fitted dose curve at least 0.9, where 1 is the maximum; inactive means score below 0.9.

CCAAT/enhancer-binding protein beta (Homo sapiens), sequence (P17676 whole entry, looked up): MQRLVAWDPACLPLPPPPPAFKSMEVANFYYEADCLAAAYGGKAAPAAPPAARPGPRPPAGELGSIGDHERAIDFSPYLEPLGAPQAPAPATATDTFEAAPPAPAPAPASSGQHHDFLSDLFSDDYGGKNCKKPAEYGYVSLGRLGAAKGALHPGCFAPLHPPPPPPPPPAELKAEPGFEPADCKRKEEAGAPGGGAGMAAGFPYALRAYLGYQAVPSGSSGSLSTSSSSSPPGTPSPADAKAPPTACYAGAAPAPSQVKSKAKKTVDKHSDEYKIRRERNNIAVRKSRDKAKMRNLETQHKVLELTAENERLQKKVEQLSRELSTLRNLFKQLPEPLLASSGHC
Hepatocyte nuclear factor 3-beta (Homo sapiens), sequence (Q9Y261 whole entry, looked up): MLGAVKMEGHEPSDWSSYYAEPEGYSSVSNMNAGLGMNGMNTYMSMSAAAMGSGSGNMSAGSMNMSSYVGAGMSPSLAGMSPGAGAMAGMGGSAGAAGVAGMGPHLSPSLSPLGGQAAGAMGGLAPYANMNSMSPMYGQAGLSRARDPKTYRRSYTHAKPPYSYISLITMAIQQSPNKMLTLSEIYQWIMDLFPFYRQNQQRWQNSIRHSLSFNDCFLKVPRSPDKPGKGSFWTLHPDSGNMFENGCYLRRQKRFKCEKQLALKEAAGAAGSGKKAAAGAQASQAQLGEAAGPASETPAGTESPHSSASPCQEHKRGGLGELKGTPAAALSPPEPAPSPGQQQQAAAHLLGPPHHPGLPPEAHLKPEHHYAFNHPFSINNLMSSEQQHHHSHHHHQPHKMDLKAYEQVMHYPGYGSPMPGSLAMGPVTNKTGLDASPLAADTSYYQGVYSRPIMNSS
Transcription factor E2F1 (Homo sapiens), sequence (Q01094 whole entry, looked up): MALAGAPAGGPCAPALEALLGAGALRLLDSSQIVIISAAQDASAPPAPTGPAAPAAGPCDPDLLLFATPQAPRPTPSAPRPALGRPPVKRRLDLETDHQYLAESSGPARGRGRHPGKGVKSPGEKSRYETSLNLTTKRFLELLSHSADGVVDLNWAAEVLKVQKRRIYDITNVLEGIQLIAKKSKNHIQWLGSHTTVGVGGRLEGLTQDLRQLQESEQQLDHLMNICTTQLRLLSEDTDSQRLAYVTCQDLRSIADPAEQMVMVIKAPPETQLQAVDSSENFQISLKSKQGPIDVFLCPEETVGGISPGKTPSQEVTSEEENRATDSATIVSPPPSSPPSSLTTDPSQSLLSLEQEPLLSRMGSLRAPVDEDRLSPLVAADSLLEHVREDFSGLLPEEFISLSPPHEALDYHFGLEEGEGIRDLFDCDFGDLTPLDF

Take `CC(=O)S[C@@H]1CC2=CC(=O)CC[C@]2(C)[C@H]2CC[C@@]3(C)[C@@H](CC[C@@]34CCC(=O)O4)[C@H]12`: the result in assay [1], in assay [2], in assay [3], in assay [4], in assay [5] and in [6] was inactive. The result in assay [7], in assay [8], in assay [9], in assay [10], in assay [11] and in assay [12] was inactive. The outcome in assay [13], in [14], in assay [15] and in assay [16] was inactive. Moreover, the AC50 was 26.1 µM (active) and 3.77 µM (active) and 12.1 µM (active) in assay [2]; 10.6 µM (active) and 12.5 µM (active) and 11.8 µM (active) in assay [3]; 70.9 µM (active) and 152 µM (active) in [5]; 7.33 µM (active) and 26.6 µM (active) and 18.4 µM (active) in assay [7]; 17.6 µM (active) and 27.2 µM (active) in assay [9]; 100 µM (active) in assay [12].
On to `CCSC(=O)N(CC(C)C)CC(C)C`, for which the result in assay [1], in assay [2], in [3], in assay [4], in assay [17] and in [5] was inactive. Besides, the outcome in [18], in assay [6], in [7], in assay [8], in [9] and in [10] was inactive. The molecule was classed as inactive in assay [11], in assay [12], in assay [13], in assay [14], in assay [15] and in [16].
On to `CC(C)(c1ccc(O)cc1)c1ccc(O)cc1`, for which the AC50 in [1] is 33.4 µM (active); in [2], 50 µM (active) [middle of 6 runs]; in assay [17], 121 µM (active) and 148 µM (active) and 101 µM (active); in assay [5] it was 155 µM (active); in [9], 100 µM (active) [middle of 6 runs]; in assay [12], 101 µM (active) and 33.7 µM (active). Further, the AC50 is 58.2 µM (active) in assay [13], 57.7 µM (active) in assay [14] and 58.5 µM (active) in assay [16]. The outcome in assay [1], in assay [2], in [3], in [4], in [17] and in [5] was inactive. In addition, the outcome in assay [18], in [6], in assay [7], in assay [8], in assay [9] and in assay [10] was inactive. For the same molecule, the call in assay [12], in assay [13], in assay [14], in assay [15] and in assay [16] was inactive.

(Values after PubChem BioAssay (EPA / NIEHS).)
